# Measurements as given in ChEMBL document CHEMBL3988442, “University of Dundee, Small-Polar-MMV Screening Library” (2021).
# Out of some 69,000 compounds screened, about 1,000 (1.4%) showed an effect of 50% or more. The list comes from a sample in which strong results are over-represented; it also holds similar structures and randomly drawn compounds.
# System: Leishmania donovani
# Assay: Leishmania intramacrophage assay
# Type: functional, organism-based
# Design: scale not given: in the data most compounds retested in dose-response had high values
compound,measurement,setting,value
O=S(=O)(c1ccccc1Cl)N1CCc2nc(C3CCNCC3)ncc2C1,Percent Effect,"30 µM, 30.03 µM",50.23%
Cc1ccc(S(=O)(=O)N2CCc3nc(C4CCNCC4)ncc3C2)cc1.Cl,Percent Effect,"30 µM, 30.03 µM",-1.201%
Cl.O=S(=O)(c1ccc(Cl)cc1)N1CCc2nc(C3CCNCC3)ncc2C1,Percent Effect,"30.3 µM, […]",-22.35%
Cc1nc(C2CCCN2Cc2nc(C3CC3)no2)no1 (configuration not stated),Percent Effect,30 µM,21.89%
CCCN(CCC)C(=O)c1cc(CN2CCC(O)CC2)on1,Percent Effect,"30.3 µM, […]",36.24%
CCn1ncc(Cn2cc(Cl)c(N)n2)c1C,Percent Effect,"30.3 µM, […]",-8.997%
COc1ccnc(CNc2nc(C)nc3ccsc23)c1,Percent Effect,"30.3 µM, […]",56.7%
Cc1nc(NCc2noc(C3CCCO3)n2)c2sccc2n1 (configuration not stated),Percent Effect,"30.3 µM, […]",29.04%
COc1ccnc(CNc2nc(C)nc(C)c2C)c1,Percent Effect,"30.3 µM, […]",39.23%
CCc1csc(C2CCCN(C(=O)c3ccc4c(c3)OCO4)C2)n1 (configuration not stated),Percent Effect,"30.3 µM, […]",-18.73%
Cc1ccc(S(=O)(=O)N2CC(C)Oc3ncccc32)c(C)c1 (configuration not stated),Percent Effect,"30.3 µM, […]",55.69%
CC1CN(S(=O)(=O)c2ccc(F)cc2F)c2cccnc2O1 (configuration not stated),Percent Effect,"30.3 µM, […]",30.4%
Cc1ccc(S(=O)(=O)N2CC(C)Oc3ncccc32)c(F)c1 (configuration not stated),Percent Effect,"30.3 µM, […]",21.87%
CN(CC1(CO)CCC1)C(=O)c1cc(COc2ccccc2F)[nH]n1,Percent Effect,"30.3 µM, […]",-17.63%
COc1ccc2c(c1)CN(CC(=O)NC1CCCC1)CC2,Percent Effect,"30.3 µM, […]",-7.68%
COc1ccc2c(c1)CCCN(C(=O)NCC1CCCO1)C2 (configuration not stated),Percent Effect,"30.3 µM, […]",6.687%
COc1ccc2c(c1)CCCN(CC(=O)NCC1CCCO1)C2 (configuration not stated),Percent Effect,"30.3 µM, […]",55.19%
CC(=O)NC(C)C(=O)N(Cc1ccc(C)c(C)c1)C1CC1 (configuration not stated),Percent Effect,"30.3 µM, […]",-3.591%
COc1ccccc1-c1ncc(CN2CCCC[C@H](N(C)C)C2)s1,Percent Effect,"30.3 µM, […]",36.23%
COc1ccccc1-c1ncc(CN2C[C@@H](N(C)C)[C@H](C(C)C)C2)s1,Percent Effect,"30.3 µM, […]",52.36%
COc1ccccc1-c1ncc(CN2C[C@H](O)[C@@H](N3CCCC3)C2)s1,Percent Effect,"30.3 µM, […]",4.457%
CNC(=O)CN1CC[C@H]2CN(C(=O)c3ccc(C)cc3)C[C@H]2C1.O=C(O)C(F)(F)F,Percent Effect,"30.3 µM, […]",2.501%
CCN1CCn2c(C)cnc2C12CCN(C(=O)N(C)C)CC2.O=C(O)C(F)(F)F.O=C(O)C(F)(F)F,Percent Effect,"30.3 µM, […]",6.426%
CC(C)c1cc(C(=O)N2CCOCC2CC(=O)c2ccco2)nn1C (configuration not stated),Percent Effect,"30.3 µM, […]",-24.4%
Cc1nn(-c2ccccc2Cl)c(C)c1CCC(=O)O,Percent Effect,"30.3 µM, […]",-26.02%
CC(C)c1ccc(C(CN)N2CCc3sccc3C2)cc1 (configuration not stated),Percent Effect,"30.3 µM, […]",82.67%
NCC(c1ccc(Cl)cc1)N1CCc2sccc2C1 (configuration not stated),Percent Effect,"30.3 µM, […]",40.17%
NCC(c1ccccc1)N1CCc2sccc2C1 (configuration not stated),Percent Effect,"30 µM, 30.03 µM",28.55%
O=C(NCCSC1CCCC1)c1ccc(F)cc1F,Percent Effect,"30.3 µM, […]",24.13%
COc1ccccc1N1CCN(C(=O)Cn2nc(C)c(Cl)c2C)CC1,Percent Effect,"30.3 µM, […]",31.83%
c1ccc2oc(CCCN3CCCC(Cn4cncn4)C3)nc2c1 (configuration not stated),Percent Effect,30 µM,8.044%
Cc1cc(C(=O)N2C[C@H]3CC[C@@H]2CN(Cc2ccccn2)C3)nc(C)n1,Percent Effect,"30.3 µM, […]",16.91%
CC(=O)Nc1ccc(CNCC(O)c2ccc(Cl)cc2)cc1 (configuration not stated),Percent Effect,"30.3 µM, […]",-0.7096%
CC(C)Nc1ncnc2c1CCN(c1cc(C(F)(F)F)ncn1)CC2,Percent Effect,"30.3 µM, […]",9.513%
CCOc1ccccc1CNC(=O)N(CC)C(C)c1cccnc1 (configuration not stated),Percent Effect,"30.3 µM, […]",14.76%
CCN(C(=O)NCc1ccccc1OC(F)F)C(C)c1cccnc1 (configuration not stated),Percent Effect,"30.3 µM, […]",43.41%
CCN(C(=O)NCc1ccc(C)cc1OC)C(C)c1cccnc1 (configuration not stated),Percent Effect,"30.3 µM, […]",51.84%
Cc1ccc2c(n1)N(Cc1cccnc1)CCN(C(=O)C1CC=CC1)C2,Percent Effect,"30.3 µM, […]",-19.75%
Cc1ccc2c(n1)N(CC1CC1)CCN(Cc1cnn(C)c1)C2,Percent Effect,"30.3 µM, […]",26.83%
Cc1ccc2c(n1)N(Cc1cccnc1)CCN(Cc1cnn(C)c1)C2,Percent Effect,"30.3 µM, […]",76.22%
Cc1nn(C)c(Cl)c1C1CCCN1C(=O)c1nccnc1N (configuration not stated),Percent Effect,"30 µM, 30.03 µM",1.892%
CC(NC(=O)NCCCn1cncn1)c1ccccc1Cl (configuration not stated),Percent Effect,"30 µM, 30.03 µM",-19.77%
O=C(O)Cc1cnc(-c2c(Cl)cccc2Cl)s1,Percent Effect,"30.3 µM, […]",39.96%
CCc1ccc(CN2C[C@@H](c3nc(C)no3)C[C@H]3OCC[C@H]32)o1.O=C(O)C(F)(F)F,Percent Effect,"30.3 µM, […]",-6.961%
Cc1noc([C@H]2C[C@H]3OCC[C@H]3N(Cc3ccc4c(c3)OCO4)C2)n1.O=C(O)C(F)(F)F,Percent Effect,"30 µM, 30.03 µM",25.3%
Cc1noc([C@H]2C[C@H]3OCC[C@H]3N(Cc3ccc(F)cc3)C2)n1.O=C(O)C(F)(F)F,Percent Effect,"30.3 µM, […]",51.58%
Cc1cccnc1NC(=O)c1ccc(F)c(S(=O)(=O)NC2CC2)c1,Percent Effect,"30.3 µM, […]",2.163%
CC(=O)Nc1ncc(S(=O)(=O)Nc2cccc(F)c2)s1,Percent Effect,"30.3 µM, […]",-21.07%
CC(=O)Nc1ncc(S(=O)(=O)Nc2cccc(O)c2)s1,Percent Effect,"30.3 µM, […]",53.03%
CC(=O)Nc1ncc(S(=O)(=O)Nc2cccc(C)c2)s1,Percent Effect,"30.3 µM, […]",11.84%
Cc1cnc(N2CC[C@@H]3OC(COCC(=O)N(C)C)CC[C@@H]32)nc1.O=C(O)C(F)(F)F (some centres not stated),Percent Effect,"30.3 µM, […]",4.675%
Cc1ccoc1C(=O)NCCS(=O)(=O)N1CCSCC1,Percent Effect,"30.3 µM, […]",62.05%
